In PubChem BioAssay (Tox21) one finds Potency data, which are given here for 8 compounds.

Records with an inconclusive call do not appear. The source made the active and inactive calls. Unless noted, calls follow the shape of the full dose curve.

A short description of test [1]: Nuclear factor erythroid 2-related factor 2/antioxidant responsive element (Nrf2/ARE) small molecule agonists: qHTS cell viability counter screen in human keratinocytes (AID 1919968; active = well fitted cell-killing curve with a large enough effect in the repeat runs; also: nearly all actives have a fitted effect of over 55% in size). In a few lines: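 Viability counter-screen: KeratinoSens reporter cells, DMSO-delivered compounds, 23 h at 37 C, CellTiter-Fluor fluorescence.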
Background: In qHTS, concentration-response curves come from the screen itself.

A short description of test [2]: Nuclear factor erythroid 2-related factor 2/antioxidant responsive element (Nrf2/ARE) small molecule agonists: luciferase reporter gene qHTS assay in human keratinocytes (AID 1919969). Also: nearly all actives have a fitted effect of over 35% in size. Also: potency is read from the fitted curve at half-maximal effect.
The target in test [3] is Gonadotropin-releasing hormone receptor (Homo sapiens) (UniProt P30968). In words: Human gonadotropin-releasing hormone receptor (GnRHR) small molecule agonists, calcium flux assay in GnRHR-HEK293 cells (AID 1920063). Also: nearly all actives have a fitted effect of over 35% in size. The essentials: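 Tox21-format agonist screen using human GnRHR-expressing HEK293 cells and a fluorescent calcium dye; kinetic 3-min fluorescence reading after compound addition, 15-point concentration series run in triplicate.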
Gonadotropin-releasing hormone receptor (Homo sapiens), sequence (P30968 whole entry, looked up): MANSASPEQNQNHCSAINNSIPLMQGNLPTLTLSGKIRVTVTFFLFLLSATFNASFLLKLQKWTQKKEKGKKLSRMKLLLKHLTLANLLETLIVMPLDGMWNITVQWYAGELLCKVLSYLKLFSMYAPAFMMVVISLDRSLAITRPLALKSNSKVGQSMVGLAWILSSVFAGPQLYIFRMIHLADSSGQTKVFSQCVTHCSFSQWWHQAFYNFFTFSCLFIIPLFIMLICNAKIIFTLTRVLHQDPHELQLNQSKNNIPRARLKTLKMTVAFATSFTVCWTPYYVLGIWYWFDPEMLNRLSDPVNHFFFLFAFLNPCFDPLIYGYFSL
On the technique in general: Calcium flux is commonly read through the fluorescence of an indicator in the cells.

The nature of test [4]: G protein-coupled receptor (GPCR) small molecule agonists, calcium flux assay: HEK293 wild type cell line counter screen (AID 1920065). The essentials: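 In this agonist-mode screen, ATP is the positive control and DMSO the vehicle. Cells grow 18 h before a 1 h dye incubation at 37 C; signal is taken at Ex/Em 480/540 over 3 min.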
The nature of test [5]: p53 small molecule agonists, cell-based qHTS assay with rat liver microsomes: qHTS cell viability counter screen (AID 1963580). Also: nearly all actives have a fitted effect of over 45% in size. In a few lines:
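Viability is assessed in parallel with the p53 reporter read: HCT-116 p53RE-bla cells receive compounds plus rat microsomes and NADPH (0.5 mg/mL final apiece), incubate 16 h at 37 C, and then CellTiter-Glo luminescence is recorded.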

A short description of test [6]: p53 small molecule agonists, cell-based qHTS assay: qHTS cell viability counter screen (AID 1963581). Also: nearly all actives have a fitted effect of over 45% in size. The essentials:
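Compounds are pinned onto HCT-116 p53RE-bla cells and left 16 h at 37 C. Following the reporter FRET read, ATP is quantified by CellTiter-Glo luminescence after 30 min at room temperature.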

Test [7] has as its target 5-hydroxytryptamine receptor 2A (Homo sapiens) (UniProt P28223). In words: 5-hydroxytryptamine receptor 2A (HTR2A) small molecule antagonists, cell-based qHTS assay (AID 1963586). Also: nearly all actives have a fitted effect of over 45% in size. Also: potency is read from the fitted curve at half-maximal effect. In a few lines: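 Antagonist-mode intracellular calcium assay: DOI (4 nM) added after 5 min compound pre-incubation at room temperature to dye-loaded HTR2A-CHO cells. Fluorescence followed for 3 min, sampled every second.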

Test [8] shares this target. The experiment in a line: 5-hydroxytryptamine receptor 2A (HTR2A) small molecule agonists, cell-based qHTS assay (AID 1963587). Also: nearly all actives have a fitted effect of over 30% in size. The essentials: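 CHO cells stably expressing human HTR2A, plated 18 h, loaded with calcium dye 1 h at 37 C. Agonist mode: compounds added and intracellular calcium fluorescence recorded kinetically for 2 min at 1 sec intervals.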
Test [9] has as its target Muscarinic acetylcholine receptor M1 (Homo sapiens) (UniProt P11229). In words: Cholinergic receptor muscarinic 1 (CHRM1) small molecule antagonists, cell-based qHTS assay (AID 1963588). Also: nearly all actives have a fitted effect of over 40% in size. In a few lines:
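CHRM1-CHO calcium-flux assay, antagonist mode. Cells were seeded 18 h, dye-loaded 1 h at 37 C and given compound for 5 min at RT, then acetylcholine was added at 50nM. FDSS fluorescence was read 3 min; 15 concentrations, three runs.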

The target is the same in test [10]. The experiment in a line: Cholinergic receptor muscarinic 1 (CHRM1) small molecule agonists, cell-based qHTS assay (AID 1963589). Also: nearly all actives have a fitted effect of over 35% in size. In a few lines:
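Stable CHRM1-CHO cells (human receptor) were incubated 18 h, dye-loaded for 1 h at 37 C and exposed to test compounds for agonist activity, with calcium-dependent fluorescence followed kinetically.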

Test [11] in a line: cAMP Responsive Elements (CRE) small molecule antagonists, cell-based qHTS assay (AID 1963591; active = well fitted inhibition curve with a large enough effect in the signal ratio in the repeat runs, not every such curve was filed as active; the % refers to the signal ratio). In a few lines:
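qHTS in CRE-bla HEK 293T cells: compound in DMSO, then 0.25 uM NKH477 (final), 3 h at 37 °C/5% CO2; beta-lactamase FRET read-out after 2 h substrate incubation.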

Test [12] deals with Beta-2 adrenergic receptor (Homo sapiens) (UniProt P07550). In words: Adrenergic beta2 receptor (ADRB2) small molecule antagonists, cell-based qHTS assay (AID 1963592). Also: nearly all actives have a fitted effect of over 50% in size. Also: potency is read from the fitted curve at half-maximal effect. In a few lines: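 Cells (CHO, stable ADRB2 overexpression) incubated 18-20hr at 37C; compounds added from DMSO; agonist mix (1nM isoproterenol, 100uM IBMX, 25uM Ro-20-1724) added; 0.5hr RT; d2-cAMP and anti-cAMP-cryptate added; 1hr RT; 665/615 nm read.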
Beta-2 adrenergic receptor (Homo sapiens), sequence (P07550 whole entry, looked up): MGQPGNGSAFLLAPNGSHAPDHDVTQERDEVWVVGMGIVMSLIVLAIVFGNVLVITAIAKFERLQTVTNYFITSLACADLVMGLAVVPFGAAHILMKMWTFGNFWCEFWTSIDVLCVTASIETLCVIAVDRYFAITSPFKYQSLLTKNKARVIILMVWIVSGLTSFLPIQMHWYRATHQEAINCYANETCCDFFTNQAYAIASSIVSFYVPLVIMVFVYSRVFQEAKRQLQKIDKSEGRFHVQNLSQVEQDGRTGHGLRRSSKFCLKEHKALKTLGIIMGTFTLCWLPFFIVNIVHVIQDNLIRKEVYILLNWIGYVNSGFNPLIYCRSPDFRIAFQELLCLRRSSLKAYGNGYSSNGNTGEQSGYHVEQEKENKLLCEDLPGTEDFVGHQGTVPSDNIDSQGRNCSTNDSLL

The target in test [13] is D(2) dopamine receptor (Homo sapiens) (UniProt P14416). The experiment in a line: Dopamine D2 receptor (DRD2) small molecule agonists, cell-based qHTS assay (AID 1963594). Also: nearly all actives have a fitted effect of over 35% in size. In a few lines: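 HEK293 cells stably expressing human DRD2, pre-treated with PDE inhibitor Ro20-1724 (0.1 mM final) and compound 10 min at room temperature, then stimulated with NKH477 (200nM […]) for 30 min. cAMP read by HTRF (665/620 nm).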
D(2) dopamine receptor (Homo sapiens), sequence (P14416 whole entry, looked up): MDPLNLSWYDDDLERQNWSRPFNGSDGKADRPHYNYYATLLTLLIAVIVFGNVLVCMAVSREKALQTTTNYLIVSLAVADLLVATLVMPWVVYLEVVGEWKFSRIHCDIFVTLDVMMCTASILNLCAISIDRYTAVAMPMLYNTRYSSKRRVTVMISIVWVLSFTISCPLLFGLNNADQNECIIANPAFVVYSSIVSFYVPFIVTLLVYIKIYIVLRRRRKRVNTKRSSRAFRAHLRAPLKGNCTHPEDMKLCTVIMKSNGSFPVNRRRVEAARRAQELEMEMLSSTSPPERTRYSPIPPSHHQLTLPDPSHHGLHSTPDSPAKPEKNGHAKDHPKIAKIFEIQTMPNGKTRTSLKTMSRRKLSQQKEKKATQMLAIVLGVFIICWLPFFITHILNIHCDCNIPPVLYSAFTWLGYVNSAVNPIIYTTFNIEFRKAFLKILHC

Test [14] has the same target. In words: Dopamine D2 receptor (DRD2) small molecule antagonists, cell-based qHTS assay (AID 1963595; active = well fitted inhibition curve with a large enough effect in the signal ratio in the repeat runs, with a control signal flat; the % refers to the signal ratio). The essentials: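 Antagonist mode in DRD2-HEK293 cells: after compound addition with 0.1 mM Ro20-1724, cells received quinpirole (12 nM) and NKH477 (200 nM) for 30 min at room temperature; HTRF cAMP read after 1 h detection.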
Test [15] is described as follows: p53 small molecule agonists, cell-based qHTS assay with human liver microsomes: qHTS cell viability counter screen (AID 1963579). Also: nearly all actives have a fitted effect of over 45% in size. In a few lines: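 Luminescent CellTiter-Glo read-out, 30 min at room temperature, gauged cytotoxicity in p53RE-bla cells exposed 16 h at 37 C to DMSO-dissolved compounds with metabolic activation by human liver microsomes and NADPH, each 0.5 mg/mL final.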

The nature of test [16]: p53 small molecule agonists, cell-based qHTS assay (AID 1963582; active = well fitted activation curve with a large enough effect in the signal ratio in the repeat runs, not every such curve was filed as active; the % refers to the signal ratio). In a few lines: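 Agonist activity was scored from beta-lactamase FRET fluorescence in p53RE-bla cells treated 16 h at 37 C with compounds in DMSO, substrate incubation being 2 h at room temperature.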
Test [17] can be described thus: cAMP Responsive Elements (CRE) small molecule agonists, cell-based qHTS assay (AID 1963590). In a few lines:
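FRET-based beta-lactamase readout (LiveBLAzer B/G, 2 h RT) quantified CRE activation in HEK 293T CRE-bla cells after 3 h treatment with DMSO-dissolved compounds.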

Test [18] concerns the target Beta-2 adrenergic receptor (Homo sapiens) (UniProt P07550). The experiment in a line: Adrenergic beta2 receptor (ADRB2) small molecule agonists, cell-based qHTS assay (AID 1963593).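 Also: CHO cells stably overexpressing human ADRB2.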 In a few lines: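 CHO cells stably over-expressing ADRB2 were plated overnight at 37C, then dosed with compounds plus a stimulation mix containing 100uM IBMX and 25uM Ro-20-1724 for 0.5hr at room temperature. cAMP was measured by HTRF competition, 1hr.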

Test [19] in a line: p53 small molecule agonists, cell-based qHTS assay with rat liver microsomes (AID 1963578). The essentials: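 Rat liver microsome activation: microsomes 0.5 mg/mL, NADPH 0.5 mg/mL final; p53RE-bla cells, 16 h 37 C; LiveBLAzer readout, 2 h RT dark.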

Muscarinic acetylcholine receptor M1 (Homo sapiens), sequence (P11229 whole entry, looked up): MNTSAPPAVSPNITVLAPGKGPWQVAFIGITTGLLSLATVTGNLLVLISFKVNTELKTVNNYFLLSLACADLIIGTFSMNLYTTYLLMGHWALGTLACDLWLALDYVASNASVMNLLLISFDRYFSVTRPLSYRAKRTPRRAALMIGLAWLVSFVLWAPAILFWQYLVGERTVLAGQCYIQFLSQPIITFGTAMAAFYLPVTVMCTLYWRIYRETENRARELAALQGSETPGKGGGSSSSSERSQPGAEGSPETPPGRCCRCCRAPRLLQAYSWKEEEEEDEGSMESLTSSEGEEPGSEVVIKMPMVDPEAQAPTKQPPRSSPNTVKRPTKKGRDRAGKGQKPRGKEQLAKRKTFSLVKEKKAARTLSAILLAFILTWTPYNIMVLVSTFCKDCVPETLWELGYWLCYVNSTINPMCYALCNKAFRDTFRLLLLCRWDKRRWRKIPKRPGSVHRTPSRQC
5-hydroxytryptamine receptor 2A (Homo sapiens), sequence (P28223 whole entry, looked up): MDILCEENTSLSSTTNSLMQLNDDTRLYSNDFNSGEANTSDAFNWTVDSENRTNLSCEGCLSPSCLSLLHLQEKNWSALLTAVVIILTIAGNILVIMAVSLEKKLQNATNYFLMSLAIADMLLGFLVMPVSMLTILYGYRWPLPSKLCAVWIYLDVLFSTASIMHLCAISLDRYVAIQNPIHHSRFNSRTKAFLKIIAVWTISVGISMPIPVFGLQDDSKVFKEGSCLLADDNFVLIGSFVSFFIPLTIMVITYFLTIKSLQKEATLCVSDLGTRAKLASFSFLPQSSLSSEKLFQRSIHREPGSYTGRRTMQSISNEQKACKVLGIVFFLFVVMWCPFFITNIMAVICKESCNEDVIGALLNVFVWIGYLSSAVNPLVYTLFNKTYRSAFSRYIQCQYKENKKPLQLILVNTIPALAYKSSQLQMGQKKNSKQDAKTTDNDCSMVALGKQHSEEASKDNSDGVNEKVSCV

In the case of `O=C(c1ccccc1)c1ccc(O)cc1`, the Potency result in [1], in [2], in test [3], in test [4], in test [5] and in test [6] was “inactive” in each case. Moreover, the Potency result in test [7], in [8], in test [9], in test [10], in test [11] and in test [12] was “inactive” each time. In addition, the Potency entry in test [13] and in test [14] was “inactive” each time.

On to `CN(C)C(=O)NC1(c2ccccc2)CCN(CC[C@@]2(c3ccc(F)c(F)c3)CN(C(=O)c3ccccc3)CCO2)CC1`, for which the Potency result in test [1], in [2], in test [3], in test [4], in test [15] and in [5] was “inactive” each time. The Potency result in test [6], in [16], in test [8], in test [10], in [12] and in test [13] was “inactive” each time.

Consider `NCCCN(CCO)CCO`, for which the Potency entry in test [1], in test [2], in test [3], in [4], in [15] and in test [5] was “inactive” each time. In addition, the Potency entry in [6], in test [7], in test [8], in [9], in [10] and in [17] was “inactive” each time. For the same compound, the Potency result in [11], in [18] and in test [13] was “inactive” each time. Besides, in test [12], the Potency was 0.217 µM (active).

Turning to `CC(C)Nc1ccc(NC(C)C)c2c1C(=O)c1ccccc1C2=O`, the Potency result in test [1], in test [2], in test [3], in test [4], in [19] and in test [15] was “inactive” in each case. Also, the Potency entry in test [5], in [16], in test [7], in test [8], in [9] and in test [10] was “inactive” in each case. Moreover, the Potency result in [17], in test [11], in test [12], in [18] and in test [14] was “inactive” in each case.

Turning to `CC(=O)c1ccccc1[N+](=O)[O-]`, the Potency entry in [1], in test [2], in test [3], in test [4], in test [15] and in test [5] was “inactive” in each case. Besides, the Potency entry in test [6], in [7], in test [9], in test [10], in test [17] and in [11] was “inactive” each time. In addition, the Potency entry in [13] and in test [14] was “inactive” throughout.

With `CCn1nc(C(=O)O)c(=O)c2cc3c(cc21)OCO3`, the Potency result in test [1], in test [2], in [3], in test [4], in [6] and in test [16] was “inactive” each time. In addition, the Potency result in [7], in test [8], in test [9], in test [10], in test [12] and in [13] was “inactive” each time. In addition, the Potency result in [14] is “inactive”.

As for `COc1cccc(N(C)C(=S)Oc2ccc3c(c2)CCCC3)n1`, the Potency result in test [1], in test [2], in test [3], in test [4], in [19] and in [5] was “inactive” in each case. Also, the Potency result in test [6], in test [8], in test [9], in [10], in test [11] and in test [12] was “inactive” each time. For the same compound, the Potency entry in [13] and in test [14] was “inactive” in each case. Further, the Potency in test [7] is 5.79 µM (active).

`CCCC/C=C/C=C\C=O`: the Potency entry in [1], in [3], in [19], in [15], in test [6] and in [16] was “inactive” throughout. The Potency result in [7], in [8], in test [9], in test [17], in [12] and in [13] was “inactive” throughout. Also, in test [14], the Potency entry was “inactive”. For the same compound, the Potency in test [2] is 61.1 µM (active).
